Marburg entry inh = qHTS for inhibitors of binding or entry into cells for Marburg Virus; Potency, µM (titrated, usually from 37.8 µM), inactives show at the highest dose activity change, negative = inhibition, hits mostly inhibitors; 300,000 compounds, 1.8% hits; AID 540276, 2011; Marburg virus pseudotyped entry inhibition, cell reporter; calls by dose curve; tested in HEK293 cells; also: potency is read from the fitted curve at half-maximal effect; % is scaled to controls: 0 for no effect and ±100 for the full control effect
Lassa entry inh = qHTS for Inhibitors of binding or entry into cells for Lassa Virus | AID 540256, 2011 | Potency, µM (doses to about 37.9 µM), for inactives: at the highest dose activity change, negative = inhibition, actives largely listed as inhibitors | Lassa virus pseudotype entry inhibition, cell reporter | 300,000 compounds, 1.2% hits; calls by dose curve; tested in HEK293 cells; also: potency is read from the fitted curve at half-maximal effect; % is scaled to controls: 0 for no effect and ±100 for the full control effect; nearly all actives have a fitted effect of over 50% in size
Shiga inhibitor = A qHTS for Small Molecule Inhibitors of Shiga Toxin | Vero cells, Shiga toxin protein synthesis inhibition reporter | inhibition, % at 38.7 µM | 290,000 compounds, 9.2% hits | AID 2315, 2010; in the data active = inhibition mostly above about 28%, no sharp cut-off; inactive = mostly below about 43%; also: 0% is about no effect
Cycloheximide cs = Cycloheximide Counterscreen for Small Molecule Inhibitors of Shiga Toxin; max response, %; 300,000 compounds, 12% hits; cell reporter, cycloheximide protein synthesis inhibition counterscreen; in the data active = max response mostly above about 13%, no sharp cut-off; inactive = mostly below about 14%; also: read at 38.3 µM for the half of the compounds with a filed dose; 0% is about no effect
* hit, by the source's call; u = inconclusive; x = no result given; ! = not active in a repeat; [ ] = another dose, or the depositor's remark. Only some compounds are listed: those with a hit (about 12% of all), similar ones and a draw of the others.

SMILES | Marburg entry inh | Lassa entry inh | Shiga inhibitor | Cycloheximide cs
CNC(=O)[C@H]1O[C@@H](n2cnc3c(N)ncnc32)[C@H](O)[C@H]1O | 35.4% | x | x | x
Fc1ccc(CNC(=S)NC2CCCCCC2)cc1 | u | -11.6% | -16.2 | 1.3
COC(=O)C/C=C/[C@@H](C)[C@@H](/C=N/OCC[C@@H]1C=C[C@H](OC(C)=O)[C@@H](COC(C)=O)O1)NS(=O)(=O)c1ccc(C)cc1 | u | -8.3% | -14.9 | -2.0
Clc1ccc(Cn2c(CN3CCCC3)nc3ccccc32)cc1 | 3.16µM*! | u | -7.7 | -3.5
CCOC(=O)N/N=C(\CCC(=O)O)c1cccs1 | x | x | 35* | 17*
CCCCNC(=S)N=Nc1c(O)[nH]c2ccccc12 | u | -29.9%[46.1 µM] | 118.3* | 16.0
CCOc1cc(/C=N/O)ccc1OCc1ccc([N+](=O)[O-])cc1 | u | 1.4% | 37.4* | 9.1
O=C1c2ccccc2NC(c2ccc(O)cc2)N1c1ccccc1 (stereo not given) | 10.4%[46.1 µM] | 17.6%[46.1 µM] | 58.3* | 35.7*
CN(C)c1ccc(/C=N/NC(=O)c2cc(-c3ccc4c(c3)OCO4)n[nH]2)cc1 | -2.0% | u | 59.8* | 31.1*
CC(=O)Nc1cccc(NC(=O)CCN2C(=O)c3ccccc3S2(=O)=O)c1 | 0.4% | 15.7% | x | x
O=C1Nc2ccccc2/C1=C/c1cnc(-c2ccccc2)[nH]1 | 14.8% | u | 53.4* | 59.4*
O=C(Nc1ccc(Cn2ccnc2)cc1)c1cccc(C(F)(F)F)c1 | x | x | -7.3 | 2.7
COc1cccc(Oc2nccc(N(C)C)c2C#N)c1 | u | 1.2%[46.1 µM] | 38.7* | 15.5*
COc1ccc(-n2nc(C(=O)NCC(=O)N3CCN(c4ccccc4F)CC3)c3ccccc3c2=O)cc1OC | -27.0%[46.1 µM] | x | 22.1 | 24.6*
O=C1/C(=C/c2ccco2)CCC1C1CCCC1 (stereo not given) | 2.2%[46.1 µM] | u | 127.0* | 52.9*
Cn1nc(-c2ccc(OCC(=O)N3CCN(Cc4ccccc4)CC3)cc2)c2ccccc2c1=O | 8.2µM* | -15.2% | -8.2 | 1.0
O=C(NC1CCCCCC1)c1ccc2c(c1)sc1nc(-c3ccccc3)cn12 | x | 8.0%[46.1 µM] | x | x
NC(=O)Cn1nnc(-c2ccc(C(F)(F)F)cc2)n1 | 12.8% | u | 31.8* | 17.2
Cc1ccc(/C=N/Nc2ccc(F)cc2)s1 | u | -27.9%[46.1 µM] | 67.6* | 23.1*
CCSc1nnc(NC(=O)C(C)(C)C)s1 | -12.9%[46.1 µM] | 13.9% | 69.5* | 29.1*
CCOC(=O)c1sc(NC(=O)Nc2ccc(Cl)cc2)nc1C | u | u | 72.2* | 42.9*
O=C(N/N=C/c1ccc(F)cc1)c1cc(-c2ccc3c(c2)OCO3)n[nH]1 | 0.7%[46.1 µM] | 8.91µM* | 24.5 | 15.4
Cc1ccc(/C=C2/CNC/C(=C\c3ccc(C)cc3)C2=O)cc1 | x | x | 86.1* | 67.4*
CCOC(=O)c1[nH]c2c(c1Cc1ccccc1)C(=O)CC(c1ccc(Cl)cc1)C2 (stereo not given) | u | -5.1%[46.1 µM] | x | x
CS(=O)(=O)NNC(=O)c1cc2cc3ccccc3nc2s1 | 5.5%[46.1 µM] | 8.7%[46.1 µM] | 52.6* | 22.2
SMILES | Marburg entry inh | Lassa entry inh | Shiga inhibitor | Cycloheximide cs
CC1CN(C(=O)CCS(=O)(=O)c2ccccc2)CC(C)O1 (stereo not given) | u | 15.2%[46.1 µM] | 25.7 | 17.0
O=C1CC(C(=O)N2CCc3ccccc32)CN1c1cccc(C(F)(F)F)c1 (stereo not given) | -9.8% | 1.8% | x | x
O=C(COc1ccc(Cl)cc1Cl)Nc1ccccc1NS(=O)(=O)c1cccs1 | u | -0.4%[46.1 µM] | 94.4* | 47.1*
Cc1cc(Cl)ccc1-n1c(CCC(=O)O)ccc1-c1cccs1 | 22.3%[46.1 µM] | 4.5%[46.1 µM] | x | x
CCc1nnc2n1N=C(c1cccc([N+](=O)[O-])c1)CS2 | x | x | -9.7 | -1.4
Nc1c(C(=O)N2CCOCC2)oc2ccccc12 | x | x | 15.4 | 18.2*
CCOC(=O)Cc1cnc(NC(=O)CSc2nc(C)c(CC)c(=O)[nH]2)s1 | u | u | -11.5 | 2.5
COc1ccccc1CN(Cc1cc2cc(C)ccc2[nH]c1=O)Cc1nnnn1CC1CCCO1 (stereo not given) | u | -23.0% | 41.4 | 18.0
COc1ccccc1CNc1nc(C)c(C(=O)N(C)C)s1 | 5.6%[46.1 µM] | u | -6.2 | -3.9
Cn1nc(C(=O)Nc2ccc3c(c2)OCCO3)cc1C(=O)O | 4.4%[46.1 µM] | u | 19.1 | 19.5*
Cc1cc(C)n(CCc2nc(-c3ccc(-c4ccccc4)cc3)cs2)n1 | 11.1%[46.1 µM] | 12.6%[46.1 µM] | 88.2* | 58.3*
CCCc1cnc2c(c1SCC(=O)N(C)c1ccccc1)c(=O)n(C)c(=O)n2C | x | -9.4%[46.1 µM] | x | x
O=C(O)c1csc(Cc2ccccc2)n1 | 13.2%[46.1 µM] | 5.2%[46.1 µM] | -5.3 | 1.2
C[C@H](NC(=O)[C@@H]1CSC2c3ccccc3C(=O)N21)C(=O)NCCc1ccc(F)cc1 (stereo not given in full) | -0.6%[46.1 µM] | u | 18.2 | 8.1
O=C(CCNS(=O)(=O)c1ccc(OC(F)(F)F)cc1)NC1CC1 | -4.1%[46.1 µM] | 13.4%[46.1 µM] | x | x
N/C(=N\OC(=O)CCC1CCCCC1)c1ccc([N+](=O)[O-])cc1 | 5.9% | 18.3% | -1.3 | 2.5
Cc1cc(NCc2ccc(Cl)cc2)n2cnnc2n1 | 1.5%[46.1 µM] | 9.6%[46.1 µM] | x | x
CCN(CC)c1ccc(NC(=O)c2cnn3c(C(F)F)cc(-c4ccccc4)nc23)cc1 | -0.4%[46.1 µM] | 27.2%[46.1 µM] | x | x
COc1cccc(CNC(=O)Cc2ccc(NC(=O)N3CCCCc4ccccc43)cc2)c1OC | x | -21.3%[46.1 µM] | x | x
CC(C)(C)c1ccc(C(=O)NC(=S)Nc2ccc(N3CCOCC3)cc2)cc1 | 0.794µM* | u | -3.5 | -1.3
O=C(c1ccc(-c2cccc([N+](=O)[O-])c2)o1)N1CCN(c2ccc([N+](=O)[O-])cc2)CC1 | u | -30.0% | x | x
O=C(CSc1ccc(-c2ccncc2)nn1)N1CCCCC1 | -14.0%[46.1 µM] | -16.3% | -4.4 | 9.0
Cc1cc(/C=C2\SC(=S)N(C)C2=O)c(C)n1-c1cccc(O)c1 | x | x | 107.5* | 58.8*
C(=C\c1ccccc1)/CSc1ccccn1 | u | 6.0% | 92.6* | 72.7*
Cc1cccc(NC(=O)N2CCN(Cc3ccc(Cl)cc3)CC2)c1 | u | u | -5.0 | -1.7
CSc1nncc(-c2ccc(F)cc2)n1 | 0.2% | 5.0% | 24.2 | 14.1*
CC(=O)N(C)c1ccc(NC(=S)NCC(C)C)cc1 | x | x | 35.3 | 15.2*
Cc1ccnc(NC(=O)Nc2ccc(Br)cc2Cl)c1 | -26.4% | u | 91.0* | 47.2*

Screening results as filed in PubChem BioAssay.
